# Results as given in publication PMC7862700, “An all-to-all approach to the identification of sequence-specific readers for epigenetic DNA modifications on cytosine”.
# Tests used:
# Experiment in all cases: DAPPL (digital affinity profiling via proximity ligation, sequencing); 10 mM Tris-HCl pH 7.5, 50 mM NaCl, 1 mM DTT, 4% glycerol, room temperature, 30 min; GST-TFs on glutathione beads, 16-mer random dsDNA library, 0.1% formaldehyde crosslink after washing; high values mean tight binding
# FEV = molecular target: T1, FEV (Homo sapiens, UniProt Q99581 1-238); settings: protein: recombinant; tags: N-terminal GST; dsDNA, one strand shown
# T1 sequence: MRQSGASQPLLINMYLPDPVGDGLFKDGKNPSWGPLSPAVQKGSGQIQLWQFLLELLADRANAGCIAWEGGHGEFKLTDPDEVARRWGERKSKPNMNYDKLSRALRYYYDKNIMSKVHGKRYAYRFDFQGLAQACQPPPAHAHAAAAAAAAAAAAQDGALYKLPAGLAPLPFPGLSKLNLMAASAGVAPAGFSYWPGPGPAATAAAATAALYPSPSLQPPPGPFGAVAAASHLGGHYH
# In short: (§1)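 The binding signal reported is, for every hexamer, its read frequency for a factor over its read frequency for the tag-only sample. Reads came from pools of yeast-expressed, GST-fused human transcription factors on glutathione beads, barcoded with DNA and mixed with that sample, which were incubated with 200 nmole of a random double-stranded 16-mer DNA library in Tris/NaCl/DTT/glycerol buffer at room temperature for 30 min. After washing, the pools were crosslinked with 0.1% formaldehyde, proximity-ligated with BsaI/T4 ligase for 1 h at 37 °C, PCR-amplified and sequenced on an Illumina NextSeq500.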
# ETV5 = ETV5 (Homo sapiens, UniProt P41161 1-510); settings: protein: recombinant; tags: N-terminal GST; dsDNA, one strand shown
# Chain of ETV5 (P41161 whole entry): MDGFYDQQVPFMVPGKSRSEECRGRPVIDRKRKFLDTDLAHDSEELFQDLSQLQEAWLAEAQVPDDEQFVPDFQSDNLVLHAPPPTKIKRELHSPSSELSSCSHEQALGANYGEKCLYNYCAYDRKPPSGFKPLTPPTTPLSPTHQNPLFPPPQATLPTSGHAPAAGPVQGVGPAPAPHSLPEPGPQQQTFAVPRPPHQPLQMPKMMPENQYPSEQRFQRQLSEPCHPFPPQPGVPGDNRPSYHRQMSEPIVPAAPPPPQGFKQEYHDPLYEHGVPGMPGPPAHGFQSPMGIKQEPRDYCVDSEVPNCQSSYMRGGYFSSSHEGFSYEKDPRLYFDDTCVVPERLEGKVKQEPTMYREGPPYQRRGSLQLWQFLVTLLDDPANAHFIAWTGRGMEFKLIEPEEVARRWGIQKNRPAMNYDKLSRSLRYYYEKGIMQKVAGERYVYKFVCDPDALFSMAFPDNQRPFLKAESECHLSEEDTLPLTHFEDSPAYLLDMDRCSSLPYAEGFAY
# In short: as §1
# HSF1 = HSF1 (Homo sapiens, UniProt Q00613 1-529); settings: protein: recombinant; tags: N-terminal GST; chain copies: 3; dsDNA, one strand shown
# Chain of HSF1 (Q00613 whole entry): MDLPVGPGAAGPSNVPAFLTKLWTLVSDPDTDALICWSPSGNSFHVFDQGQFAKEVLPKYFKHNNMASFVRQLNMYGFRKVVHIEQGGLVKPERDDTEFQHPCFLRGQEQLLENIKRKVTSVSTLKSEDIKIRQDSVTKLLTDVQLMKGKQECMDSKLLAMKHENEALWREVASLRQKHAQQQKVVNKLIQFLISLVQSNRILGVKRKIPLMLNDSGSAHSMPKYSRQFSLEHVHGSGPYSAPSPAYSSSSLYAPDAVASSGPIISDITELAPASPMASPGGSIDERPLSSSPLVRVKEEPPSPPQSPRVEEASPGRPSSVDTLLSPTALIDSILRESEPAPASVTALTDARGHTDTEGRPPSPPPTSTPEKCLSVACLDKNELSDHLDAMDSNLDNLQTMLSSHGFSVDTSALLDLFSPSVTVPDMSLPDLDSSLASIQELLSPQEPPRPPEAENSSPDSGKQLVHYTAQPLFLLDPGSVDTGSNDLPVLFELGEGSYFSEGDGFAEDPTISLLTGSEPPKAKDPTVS
# In short: as §1
# SPIC = molecular target: T2, SPIC (Homo sapiens, UniProt Q8N5J4 1-248); settings: protein: recombinant; tags: N-terminal GST; dsDNA, one strand shown
# T2 sequence: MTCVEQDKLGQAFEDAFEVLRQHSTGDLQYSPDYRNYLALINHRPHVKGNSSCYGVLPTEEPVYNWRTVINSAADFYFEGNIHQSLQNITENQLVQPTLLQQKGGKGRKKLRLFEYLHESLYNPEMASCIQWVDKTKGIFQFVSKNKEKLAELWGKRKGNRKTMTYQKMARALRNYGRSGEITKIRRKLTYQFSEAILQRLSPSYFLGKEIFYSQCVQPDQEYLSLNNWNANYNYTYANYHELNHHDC
# In short: as §1
# ELF4 = ELF4 (Homo sapiens, UniProt Q99607 1-663); settings: protein: recombinant; tags: N-terminal GST; dsDNA, one strand shown
# Chain of ELF4 (Q99607 whole entry): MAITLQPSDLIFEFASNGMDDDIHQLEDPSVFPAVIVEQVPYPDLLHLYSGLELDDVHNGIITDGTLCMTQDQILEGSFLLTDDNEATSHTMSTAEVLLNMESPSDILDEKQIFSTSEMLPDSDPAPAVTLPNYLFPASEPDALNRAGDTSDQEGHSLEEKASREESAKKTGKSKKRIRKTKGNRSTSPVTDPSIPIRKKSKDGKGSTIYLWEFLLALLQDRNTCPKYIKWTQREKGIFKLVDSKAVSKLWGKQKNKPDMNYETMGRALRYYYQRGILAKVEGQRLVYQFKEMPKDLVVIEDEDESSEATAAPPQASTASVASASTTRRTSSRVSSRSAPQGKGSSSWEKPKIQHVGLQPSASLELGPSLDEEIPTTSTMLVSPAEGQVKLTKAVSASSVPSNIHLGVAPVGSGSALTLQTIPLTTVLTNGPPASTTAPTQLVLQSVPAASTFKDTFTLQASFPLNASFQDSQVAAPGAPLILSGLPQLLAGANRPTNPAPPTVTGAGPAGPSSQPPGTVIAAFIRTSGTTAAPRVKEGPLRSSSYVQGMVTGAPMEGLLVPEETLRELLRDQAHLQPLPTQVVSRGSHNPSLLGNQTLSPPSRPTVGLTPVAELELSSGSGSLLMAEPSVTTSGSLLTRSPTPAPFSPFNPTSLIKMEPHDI
# In short: as §1
# ELK4 = molecular target: T3, ELK4 (Homo sapiens, UniProt P28324-2 1-405); settings: protein: recombinant; tags: N-terminal GST; dsDNA, one strand shown
# T3 sequence: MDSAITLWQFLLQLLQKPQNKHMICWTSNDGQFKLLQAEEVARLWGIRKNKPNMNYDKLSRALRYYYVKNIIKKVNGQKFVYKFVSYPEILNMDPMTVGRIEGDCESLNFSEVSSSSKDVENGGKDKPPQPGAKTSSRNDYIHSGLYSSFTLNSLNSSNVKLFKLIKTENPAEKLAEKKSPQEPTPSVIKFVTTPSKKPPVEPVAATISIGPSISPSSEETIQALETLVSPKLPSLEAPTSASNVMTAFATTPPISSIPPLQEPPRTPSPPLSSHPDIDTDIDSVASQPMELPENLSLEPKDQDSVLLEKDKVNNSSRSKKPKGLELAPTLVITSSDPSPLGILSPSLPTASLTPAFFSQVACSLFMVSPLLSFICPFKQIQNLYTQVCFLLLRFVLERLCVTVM
# In short: as §1
# ETV2 = molecular target: T4, ETV2 (Homo sapiens, UniProt O00321 1-342); settings: protein: recombinant; tags: N-terminal GST; dsDNA, one strand shown
# T4 sequence: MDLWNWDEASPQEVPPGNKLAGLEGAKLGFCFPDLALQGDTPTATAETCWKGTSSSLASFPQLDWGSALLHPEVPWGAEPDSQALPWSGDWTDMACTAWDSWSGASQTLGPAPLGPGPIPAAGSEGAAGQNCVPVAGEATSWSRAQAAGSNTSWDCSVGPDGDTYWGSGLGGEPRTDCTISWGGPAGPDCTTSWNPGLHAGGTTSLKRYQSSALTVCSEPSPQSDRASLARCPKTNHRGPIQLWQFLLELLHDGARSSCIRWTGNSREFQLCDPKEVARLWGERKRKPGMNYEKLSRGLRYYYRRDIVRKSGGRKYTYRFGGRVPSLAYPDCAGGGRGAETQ
# In short: as §1
# ELF3 = molecular target: T5, ELF3 (Homo sapiens, UniProt P78545 1-371); settings: protein: recombinant; tags: N-terminal GST; dsDNA, one strand shown
# T5 sequence: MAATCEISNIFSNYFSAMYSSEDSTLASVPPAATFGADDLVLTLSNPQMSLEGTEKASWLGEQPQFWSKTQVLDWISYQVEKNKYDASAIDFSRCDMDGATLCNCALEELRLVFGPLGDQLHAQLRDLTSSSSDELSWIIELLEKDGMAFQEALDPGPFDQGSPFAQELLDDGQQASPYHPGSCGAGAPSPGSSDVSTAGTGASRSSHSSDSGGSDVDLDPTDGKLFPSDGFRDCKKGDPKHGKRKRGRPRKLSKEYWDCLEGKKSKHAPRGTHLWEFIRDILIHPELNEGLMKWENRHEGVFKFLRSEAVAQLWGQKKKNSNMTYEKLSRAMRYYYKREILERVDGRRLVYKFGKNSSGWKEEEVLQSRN
# In short: as §1
# CRX = CRX (Homo sapiens, UniProt O43186 1-299); settings: protein: recombinant; tags: N-terminal GST; dsDNA, one strand shown
# Chain of CRX (O43186 whole entry): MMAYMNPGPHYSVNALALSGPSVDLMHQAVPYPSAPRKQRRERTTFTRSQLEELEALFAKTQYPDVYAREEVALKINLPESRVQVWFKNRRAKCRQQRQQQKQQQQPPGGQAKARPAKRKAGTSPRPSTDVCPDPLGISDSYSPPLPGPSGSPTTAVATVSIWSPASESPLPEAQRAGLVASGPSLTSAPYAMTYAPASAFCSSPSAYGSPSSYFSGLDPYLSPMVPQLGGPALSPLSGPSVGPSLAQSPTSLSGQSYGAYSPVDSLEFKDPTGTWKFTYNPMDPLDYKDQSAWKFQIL
# In short: as §1
# ETV1 = ETV1 (Homo sapiens, UniProt P50549 1-477); settings: protein: recombinant; tags: N-terminal GST; dsDNA, one strand shown
# Chain of ETV1 (P50549 whole entry): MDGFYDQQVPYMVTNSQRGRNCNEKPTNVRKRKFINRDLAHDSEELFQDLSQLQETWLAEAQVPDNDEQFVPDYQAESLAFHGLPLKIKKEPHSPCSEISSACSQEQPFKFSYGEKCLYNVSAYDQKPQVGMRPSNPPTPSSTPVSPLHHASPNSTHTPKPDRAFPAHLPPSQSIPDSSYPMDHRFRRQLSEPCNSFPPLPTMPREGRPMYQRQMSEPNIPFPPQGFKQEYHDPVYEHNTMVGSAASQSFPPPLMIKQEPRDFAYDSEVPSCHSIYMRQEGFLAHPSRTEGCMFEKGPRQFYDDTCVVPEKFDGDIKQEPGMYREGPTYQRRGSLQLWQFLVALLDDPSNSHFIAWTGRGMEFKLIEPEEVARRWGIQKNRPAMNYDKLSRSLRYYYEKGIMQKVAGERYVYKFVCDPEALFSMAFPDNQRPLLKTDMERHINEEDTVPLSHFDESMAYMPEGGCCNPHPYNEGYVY
# In short: as §1
# ERF = molecular target: T6, ERF (Homo sapiens, UniProt P50548 1-548); settings: protein: recombinant; tags: N-terminal GST; dsDNA, one strand shown
# T6 sequence: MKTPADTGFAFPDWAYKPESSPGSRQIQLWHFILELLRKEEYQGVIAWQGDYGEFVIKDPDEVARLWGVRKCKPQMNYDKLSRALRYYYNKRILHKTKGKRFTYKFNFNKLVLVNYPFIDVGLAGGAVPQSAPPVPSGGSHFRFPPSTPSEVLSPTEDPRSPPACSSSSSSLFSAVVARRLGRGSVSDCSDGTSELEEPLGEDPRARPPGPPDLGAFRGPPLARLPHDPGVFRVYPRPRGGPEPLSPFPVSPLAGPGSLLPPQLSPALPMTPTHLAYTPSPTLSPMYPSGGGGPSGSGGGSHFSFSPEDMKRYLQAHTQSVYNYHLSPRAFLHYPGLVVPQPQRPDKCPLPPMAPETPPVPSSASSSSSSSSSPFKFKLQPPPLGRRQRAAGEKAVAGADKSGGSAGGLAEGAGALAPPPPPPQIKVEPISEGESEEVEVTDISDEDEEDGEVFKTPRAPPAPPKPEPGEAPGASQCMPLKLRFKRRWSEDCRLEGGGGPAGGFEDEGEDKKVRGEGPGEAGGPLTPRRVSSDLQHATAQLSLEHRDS
# In short: as §1
# ETV3L = molecular target: T7, ETV3L (Homo sapiens, UniProt Q6ZN32 1-361); settings: protein: recombinant; tags: N-terminal GST; dsDNA, one strand shown
# T7 sequence: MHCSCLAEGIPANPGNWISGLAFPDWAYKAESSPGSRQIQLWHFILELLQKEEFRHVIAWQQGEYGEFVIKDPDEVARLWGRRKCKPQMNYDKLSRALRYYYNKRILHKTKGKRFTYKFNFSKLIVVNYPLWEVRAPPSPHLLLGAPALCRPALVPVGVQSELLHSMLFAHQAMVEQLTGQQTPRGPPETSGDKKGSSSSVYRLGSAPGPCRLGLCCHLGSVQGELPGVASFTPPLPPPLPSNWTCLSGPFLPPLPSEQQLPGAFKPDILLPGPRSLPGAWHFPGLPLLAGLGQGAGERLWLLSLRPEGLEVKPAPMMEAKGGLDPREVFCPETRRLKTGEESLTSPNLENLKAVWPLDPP
# In short: as §1
# ETS2 = molecular target: T8, ETS2 (Homo sapiens, UniProt P15036 1-469); settings: protein: recombinant; tags: N-terminal GST; dsDNA, one strand shown
# T8 sequence: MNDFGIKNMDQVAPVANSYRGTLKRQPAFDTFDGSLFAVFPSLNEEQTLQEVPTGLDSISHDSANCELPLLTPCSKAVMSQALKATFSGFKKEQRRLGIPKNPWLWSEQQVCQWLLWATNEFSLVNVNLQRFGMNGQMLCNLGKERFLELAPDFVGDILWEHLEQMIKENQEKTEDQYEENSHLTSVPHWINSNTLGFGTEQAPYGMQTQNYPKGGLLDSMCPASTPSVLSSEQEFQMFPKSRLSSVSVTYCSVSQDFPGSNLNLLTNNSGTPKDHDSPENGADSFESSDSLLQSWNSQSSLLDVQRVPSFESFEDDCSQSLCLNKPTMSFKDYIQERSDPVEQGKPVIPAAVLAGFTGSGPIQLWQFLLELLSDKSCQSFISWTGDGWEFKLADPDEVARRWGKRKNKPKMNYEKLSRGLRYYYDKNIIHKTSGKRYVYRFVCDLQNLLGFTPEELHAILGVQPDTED
# In short: as §1
# SPDEF = molecular target: T9, SPDEF (Homo sapiens, UniProt O95238 1-335); settings: protein: recombinant; tags: N-terminal GST; dsDNA, one strand shown
# T9 sequence: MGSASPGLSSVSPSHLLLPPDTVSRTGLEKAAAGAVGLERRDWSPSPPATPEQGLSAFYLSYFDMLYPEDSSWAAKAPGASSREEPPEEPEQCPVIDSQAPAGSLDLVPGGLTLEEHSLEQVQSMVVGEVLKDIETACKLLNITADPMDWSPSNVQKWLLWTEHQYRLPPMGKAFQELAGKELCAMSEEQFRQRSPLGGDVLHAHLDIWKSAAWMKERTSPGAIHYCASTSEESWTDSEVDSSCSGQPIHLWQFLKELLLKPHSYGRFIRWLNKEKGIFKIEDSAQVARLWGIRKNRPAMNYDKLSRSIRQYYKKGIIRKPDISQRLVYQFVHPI
# In short: as §1
# ETV7 = molecular target: T10, ETV7 (Homo sapiens, UniProt Q9Y603 1-341); settings: protein: recombinant; tags: N-terminal GST; dsDNA, one strand shown
# T10 sequence: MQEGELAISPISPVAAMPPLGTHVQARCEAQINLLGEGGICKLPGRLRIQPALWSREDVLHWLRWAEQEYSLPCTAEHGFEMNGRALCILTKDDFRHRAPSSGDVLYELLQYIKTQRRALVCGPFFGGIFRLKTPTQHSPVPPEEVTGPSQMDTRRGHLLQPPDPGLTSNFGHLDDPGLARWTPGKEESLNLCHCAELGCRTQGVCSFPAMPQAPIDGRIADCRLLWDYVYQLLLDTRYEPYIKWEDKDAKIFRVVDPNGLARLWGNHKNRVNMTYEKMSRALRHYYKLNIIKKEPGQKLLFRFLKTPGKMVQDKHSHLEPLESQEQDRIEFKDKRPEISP
# In short: as §1
# ELF5 = molecular target: T11, ELF5 (Homo sapiens, UniProt Q9UKW6-2 1-255); settings: protein: recombinant; tags: N-terminal GST; dsDNA, one strand shown
# T11 sequence: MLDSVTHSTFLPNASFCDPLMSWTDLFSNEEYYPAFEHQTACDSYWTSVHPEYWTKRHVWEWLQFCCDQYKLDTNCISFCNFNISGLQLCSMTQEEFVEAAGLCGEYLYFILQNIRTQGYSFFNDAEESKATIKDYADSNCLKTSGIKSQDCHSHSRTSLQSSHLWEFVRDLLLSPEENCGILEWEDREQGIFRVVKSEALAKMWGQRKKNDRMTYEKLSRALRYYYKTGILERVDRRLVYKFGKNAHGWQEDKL
# In short: as §1
# ETV3 = molecular target: T12, ETV3 (Homo sapiens, UniProt P41162-2 1-143); settings: protein: recombinant; tags: N-terminal GST; dsDNA, one strand shown
# T12 sequence: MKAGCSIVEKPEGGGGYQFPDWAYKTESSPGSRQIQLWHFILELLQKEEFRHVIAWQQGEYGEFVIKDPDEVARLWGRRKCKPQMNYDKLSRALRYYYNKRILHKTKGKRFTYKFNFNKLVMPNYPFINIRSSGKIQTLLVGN
# In short: as §1
# ETV6 = ETV6 (Homo sapiens, UniProt P41212 1-452); settings: protein: recombinant; tags: N-terminal GST; dsDNA, one strand shown
# Chain of ETV6 (P41212 whole entry): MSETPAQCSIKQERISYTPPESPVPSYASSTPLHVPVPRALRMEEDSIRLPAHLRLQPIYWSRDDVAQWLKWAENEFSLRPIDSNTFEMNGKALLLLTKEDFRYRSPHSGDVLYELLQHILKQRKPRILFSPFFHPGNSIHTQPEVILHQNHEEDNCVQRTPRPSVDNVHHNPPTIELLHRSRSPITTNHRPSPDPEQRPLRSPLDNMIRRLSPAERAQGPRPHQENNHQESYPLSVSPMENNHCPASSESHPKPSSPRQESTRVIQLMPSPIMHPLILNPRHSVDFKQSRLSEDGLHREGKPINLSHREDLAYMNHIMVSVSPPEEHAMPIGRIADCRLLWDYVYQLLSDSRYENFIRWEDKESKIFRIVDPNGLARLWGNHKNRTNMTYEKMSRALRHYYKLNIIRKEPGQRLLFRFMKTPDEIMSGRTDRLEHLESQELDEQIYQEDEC
# In short: as §1
sequence,measurement,setting,value
CTTCAT,binding signal,FEV,"1.46 fold enrichment (6-mer frequency, TF over GST control)"
same,binding signal,ETV5,"1.49 fold enrichment (6-mer frequency, TF over GST control)"
same,binding signal,HSF1,"1.34 fold enrichment (6-mer frequency, TF over GST control)"
same,binding signal,SPIC,"1.36 fold enrichment (6-mer frequency, TF over GST control)"
same,binding signal,ELF4,"1.4 fold enrichment (6-mer frequency, TF over GST control)"
same,binding signal,ELK4,"1.53 fold enrichment (6-mer frequency, TF over GST control)"
same,binding signal,ETV2,"1.39 fold enrichment (6-mer frequency, TF over GST control)"
same,binding signal,ELF3,"1.56 fold enrichment (6-mer frequency, TF over GST control)"
same,binding signal,CRX,"1.3 fold enrichment (6-mer frequency, TF over GST control)"
same,binding signal,ETV1,"1.5 fold enrichment (6-mer frequency, TF over GST control)"
same,binding signal,ERF,"1.35 fold enrichment (6-mer frequency, TF over GST control)"
same,binding signal,ETV3L,"1.52 fold enrichment (6-mer frequency, TF over GST control)"
same,binding signal,ETS2,"1.43 fold enrichment (6-mer frequency, TF over GST control)"
same,binding signal,SPDEF,"1.43 fold enrichment (6-mer frequency, TF over GST control)"
same,binding signal,ETV7,"1.46 fold enrichment (6-mer frequency, TF over GST control)"
same,binding signal,ELF5,"1.44 fold enrichment (6-mer frequency, TF over GST control)"
same,binding signal,ETV3,"1.46 fold enrichment (6-mer frequency, TF over GST control)"
same,binding signal,ETV6,"1.33 fold enrichment (6-mer frequency, TF over GST control)"
